From ChEMBL document CHEMBL1961873, “Compounds: GSK PKIS; Assays: Nanosyn kinase panel” (2012) come the findings set out here.

A word on the inhibition: it is the relative decrease from the control value, in per cent.

In experiment [1] the target is T1, Ephrin type-B receptor 2 (Homo sapiens) (UniProt P29323).
T1 sequence (whole entry): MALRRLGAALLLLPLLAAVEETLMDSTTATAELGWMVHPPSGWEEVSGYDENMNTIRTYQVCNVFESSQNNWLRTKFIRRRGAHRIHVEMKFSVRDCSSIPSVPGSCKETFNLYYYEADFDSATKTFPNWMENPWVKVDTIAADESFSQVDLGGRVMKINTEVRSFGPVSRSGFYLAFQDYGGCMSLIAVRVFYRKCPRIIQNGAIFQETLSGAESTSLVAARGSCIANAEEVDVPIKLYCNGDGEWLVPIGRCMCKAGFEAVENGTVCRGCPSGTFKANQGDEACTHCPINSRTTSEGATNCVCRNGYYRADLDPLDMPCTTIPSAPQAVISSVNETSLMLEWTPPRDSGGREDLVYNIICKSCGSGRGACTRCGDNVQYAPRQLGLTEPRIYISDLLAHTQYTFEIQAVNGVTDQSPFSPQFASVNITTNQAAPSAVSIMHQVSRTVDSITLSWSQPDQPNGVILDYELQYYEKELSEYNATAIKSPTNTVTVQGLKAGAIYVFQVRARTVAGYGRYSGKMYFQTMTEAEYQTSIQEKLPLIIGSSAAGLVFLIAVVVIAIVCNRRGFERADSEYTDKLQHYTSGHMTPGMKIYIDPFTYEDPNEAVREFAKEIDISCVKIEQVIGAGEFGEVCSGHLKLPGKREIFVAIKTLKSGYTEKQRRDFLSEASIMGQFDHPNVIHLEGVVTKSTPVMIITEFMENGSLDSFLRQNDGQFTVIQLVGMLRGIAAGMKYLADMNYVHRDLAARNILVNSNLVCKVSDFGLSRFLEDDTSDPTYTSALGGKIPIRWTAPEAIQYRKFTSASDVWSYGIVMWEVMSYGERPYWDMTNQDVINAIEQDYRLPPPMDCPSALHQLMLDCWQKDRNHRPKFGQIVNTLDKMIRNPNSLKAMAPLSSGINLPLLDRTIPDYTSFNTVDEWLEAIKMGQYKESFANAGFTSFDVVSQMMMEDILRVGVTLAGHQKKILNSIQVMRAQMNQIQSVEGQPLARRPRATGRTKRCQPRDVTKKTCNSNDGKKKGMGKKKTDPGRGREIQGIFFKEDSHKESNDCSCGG
The following applies: at 1 µM.

The target of experiment [2] is T2, Ephrin type-B receptor 3 (Homo sapiens) (UniProt P54753).
T2 sequence (whole entry): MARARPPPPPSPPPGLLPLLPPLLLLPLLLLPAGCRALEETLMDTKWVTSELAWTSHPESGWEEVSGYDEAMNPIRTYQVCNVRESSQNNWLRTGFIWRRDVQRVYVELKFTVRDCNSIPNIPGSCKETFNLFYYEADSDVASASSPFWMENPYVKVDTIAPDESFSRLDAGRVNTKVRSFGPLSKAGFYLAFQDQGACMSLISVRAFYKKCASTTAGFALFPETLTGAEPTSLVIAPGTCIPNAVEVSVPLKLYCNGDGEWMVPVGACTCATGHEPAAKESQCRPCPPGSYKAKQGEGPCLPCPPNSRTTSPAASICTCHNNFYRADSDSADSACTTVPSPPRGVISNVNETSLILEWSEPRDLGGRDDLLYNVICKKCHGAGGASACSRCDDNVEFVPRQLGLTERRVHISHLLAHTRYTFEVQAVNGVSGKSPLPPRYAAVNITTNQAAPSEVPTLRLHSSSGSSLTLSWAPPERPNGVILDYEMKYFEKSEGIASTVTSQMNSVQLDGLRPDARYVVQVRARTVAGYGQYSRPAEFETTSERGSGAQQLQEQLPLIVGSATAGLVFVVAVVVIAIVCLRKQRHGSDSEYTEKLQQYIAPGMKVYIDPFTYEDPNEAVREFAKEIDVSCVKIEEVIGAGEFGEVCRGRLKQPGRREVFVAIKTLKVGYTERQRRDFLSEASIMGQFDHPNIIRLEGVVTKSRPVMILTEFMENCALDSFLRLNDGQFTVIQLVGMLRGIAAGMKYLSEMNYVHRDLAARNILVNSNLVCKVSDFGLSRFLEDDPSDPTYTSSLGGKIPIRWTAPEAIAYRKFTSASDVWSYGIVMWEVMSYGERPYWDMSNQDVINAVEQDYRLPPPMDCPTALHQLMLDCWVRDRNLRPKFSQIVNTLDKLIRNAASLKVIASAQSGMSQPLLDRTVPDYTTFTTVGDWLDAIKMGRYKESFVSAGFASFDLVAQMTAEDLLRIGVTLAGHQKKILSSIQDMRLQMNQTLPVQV
The conditions noted are these: at 0.1 µM.

The target of experiment [3] is T2, Ephrin type-B receptor 3 (Homo sapiens). The conditions noted are these: at 1 µM.
Experiment [4] concerns the target T3, Ephrin type-B receptor 4 (Homo sapiens) (UniProt P54760).
T3 sequence (whole entry): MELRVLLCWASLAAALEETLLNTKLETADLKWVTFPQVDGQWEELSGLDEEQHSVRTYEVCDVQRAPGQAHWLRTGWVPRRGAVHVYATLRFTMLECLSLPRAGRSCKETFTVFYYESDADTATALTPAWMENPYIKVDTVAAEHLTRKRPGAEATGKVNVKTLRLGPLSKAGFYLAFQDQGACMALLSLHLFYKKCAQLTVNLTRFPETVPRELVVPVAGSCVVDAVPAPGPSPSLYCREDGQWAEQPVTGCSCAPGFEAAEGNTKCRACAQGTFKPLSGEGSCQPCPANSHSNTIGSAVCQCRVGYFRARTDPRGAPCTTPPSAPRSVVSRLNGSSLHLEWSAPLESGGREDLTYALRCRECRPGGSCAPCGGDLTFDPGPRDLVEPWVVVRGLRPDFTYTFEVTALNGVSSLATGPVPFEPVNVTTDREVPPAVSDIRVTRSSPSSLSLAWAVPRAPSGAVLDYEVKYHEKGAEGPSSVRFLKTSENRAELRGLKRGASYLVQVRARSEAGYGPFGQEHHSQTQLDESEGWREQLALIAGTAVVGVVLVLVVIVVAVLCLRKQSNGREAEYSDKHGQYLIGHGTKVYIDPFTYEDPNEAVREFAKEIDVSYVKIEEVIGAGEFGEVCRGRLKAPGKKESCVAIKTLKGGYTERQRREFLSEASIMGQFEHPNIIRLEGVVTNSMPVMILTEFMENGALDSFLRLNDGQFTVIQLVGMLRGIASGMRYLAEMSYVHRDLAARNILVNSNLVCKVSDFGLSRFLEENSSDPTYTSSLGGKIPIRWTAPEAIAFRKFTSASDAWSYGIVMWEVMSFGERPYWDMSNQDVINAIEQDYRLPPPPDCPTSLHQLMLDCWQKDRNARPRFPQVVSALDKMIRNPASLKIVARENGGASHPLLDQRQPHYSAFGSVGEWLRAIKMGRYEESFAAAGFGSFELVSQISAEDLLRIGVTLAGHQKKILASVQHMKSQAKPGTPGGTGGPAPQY
The conditions noted are these: at 0.1 µM.

Experiment [5] deals with T3, Ephrin type-B receptor 4 (Homo sapiens). The conditions noted are these: at 1 µM.
Experiment [6] concerns the target Receptor tyrosine-protein kinase erbB-2 (Homo sapiens) (UniProt P04626). The conditions noted are these: at 0.1 µM.
The target is the same in experiment [7]. The following applies: at 1 µM.
Experiment [8] has as its target Receptor tyrosine-protein kinase erbB-4 (Homo sapiens) (UniProt Q15303). The conditions noted are these: at 0.1 µM.
For experiment [9] the target is unchanged. The conditions noted are these: at 1 µM.
Experiment [10] addresses Tyrosine-protein kinase Fer (Homo sapiens) (UniProt P16591). The following applies: at 0.1 µM.

Receptor tyrosine-protein kinase erbB-2 (Homo sapiens), sequence (P04626 whole entry): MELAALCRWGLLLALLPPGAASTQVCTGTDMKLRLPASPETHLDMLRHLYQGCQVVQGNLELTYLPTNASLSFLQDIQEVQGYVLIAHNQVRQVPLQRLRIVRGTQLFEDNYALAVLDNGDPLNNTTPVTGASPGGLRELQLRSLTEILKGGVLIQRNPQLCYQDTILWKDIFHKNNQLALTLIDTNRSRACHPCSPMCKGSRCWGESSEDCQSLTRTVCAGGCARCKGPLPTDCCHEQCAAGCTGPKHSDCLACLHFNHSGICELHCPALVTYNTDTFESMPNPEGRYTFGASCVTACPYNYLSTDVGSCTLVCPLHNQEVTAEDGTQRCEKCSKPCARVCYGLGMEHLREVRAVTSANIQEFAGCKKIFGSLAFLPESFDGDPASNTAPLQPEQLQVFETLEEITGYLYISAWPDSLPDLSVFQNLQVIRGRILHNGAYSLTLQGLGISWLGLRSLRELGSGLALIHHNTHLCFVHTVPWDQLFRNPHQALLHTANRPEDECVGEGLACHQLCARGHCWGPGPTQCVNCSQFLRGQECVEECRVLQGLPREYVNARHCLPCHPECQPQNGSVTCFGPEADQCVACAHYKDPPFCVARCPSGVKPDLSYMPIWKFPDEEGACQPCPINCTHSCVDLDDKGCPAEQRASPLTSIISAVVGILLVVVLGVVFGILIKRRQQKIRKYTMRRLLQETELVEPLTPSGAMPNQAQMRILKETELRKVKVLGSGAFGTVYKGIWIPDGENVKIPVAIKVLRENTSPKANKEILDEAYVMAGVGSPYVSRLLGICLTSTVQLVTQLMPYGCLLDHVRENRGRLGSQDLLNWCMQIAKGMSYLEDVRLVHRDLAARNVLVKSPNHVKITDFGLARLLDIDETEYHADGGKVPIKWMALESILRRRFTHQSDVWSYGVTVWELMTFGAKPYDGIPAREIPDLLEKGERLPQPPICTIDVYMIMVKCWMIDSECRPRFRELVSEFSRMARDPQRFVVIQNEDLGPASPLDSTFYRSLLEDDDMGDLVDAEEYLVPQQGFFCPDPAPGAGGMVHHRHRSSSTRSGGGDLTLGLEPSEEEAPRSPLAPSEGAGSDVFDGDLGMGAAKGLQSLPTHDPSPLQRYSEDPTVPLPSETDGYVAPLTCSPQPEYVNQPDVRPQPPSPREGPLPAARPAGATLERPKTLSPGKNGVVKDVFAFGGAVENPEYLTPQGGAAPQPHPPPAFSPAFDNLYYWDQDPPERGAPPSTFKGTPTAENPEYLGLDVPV
Tyrosine-protein kinase Fer (Homo sapiens), sequence (P16591 whole entry, looked up): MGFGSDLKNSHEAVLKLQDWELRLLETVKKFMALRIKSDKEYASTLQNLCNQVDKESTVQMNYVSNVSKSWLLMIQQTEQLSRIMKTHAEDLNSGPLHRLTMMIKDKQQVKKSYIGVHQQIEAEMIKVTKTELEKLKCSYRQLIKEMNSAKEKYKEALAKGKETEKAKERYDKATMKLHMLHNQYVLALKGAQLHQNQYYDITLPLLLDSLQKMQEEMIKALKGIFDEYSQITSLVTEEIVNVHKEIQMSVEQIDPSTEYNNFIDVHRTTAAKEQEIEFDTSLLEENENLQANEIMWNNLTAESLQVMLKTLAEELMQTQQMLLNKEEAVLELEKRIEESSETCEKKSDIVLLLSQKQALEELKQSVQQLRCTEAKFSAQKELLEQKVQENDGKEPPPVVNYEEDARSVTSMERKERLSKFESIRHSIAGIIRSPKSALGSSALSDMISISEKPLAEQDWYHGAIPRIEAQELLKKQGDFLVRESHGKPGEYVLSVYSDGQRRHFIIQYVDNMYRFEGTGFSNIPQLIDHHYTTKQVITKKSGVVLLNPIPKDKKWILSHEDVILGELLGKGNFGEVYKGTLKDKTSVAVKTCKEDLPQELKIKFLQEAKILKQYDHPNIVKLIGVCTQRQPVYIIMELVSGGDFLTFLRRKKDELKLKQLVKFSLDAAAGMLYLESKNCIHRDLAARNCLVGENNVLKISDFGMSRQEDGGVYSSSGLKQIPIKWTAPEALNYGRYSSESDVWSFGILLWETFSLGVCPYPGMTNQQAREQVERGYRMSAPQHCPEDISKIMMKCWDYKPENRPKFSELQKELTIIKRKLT
Receptor tyrosine-protein kinase erbB-4 (Homo sapiens), sequence (Q15303 whole entry): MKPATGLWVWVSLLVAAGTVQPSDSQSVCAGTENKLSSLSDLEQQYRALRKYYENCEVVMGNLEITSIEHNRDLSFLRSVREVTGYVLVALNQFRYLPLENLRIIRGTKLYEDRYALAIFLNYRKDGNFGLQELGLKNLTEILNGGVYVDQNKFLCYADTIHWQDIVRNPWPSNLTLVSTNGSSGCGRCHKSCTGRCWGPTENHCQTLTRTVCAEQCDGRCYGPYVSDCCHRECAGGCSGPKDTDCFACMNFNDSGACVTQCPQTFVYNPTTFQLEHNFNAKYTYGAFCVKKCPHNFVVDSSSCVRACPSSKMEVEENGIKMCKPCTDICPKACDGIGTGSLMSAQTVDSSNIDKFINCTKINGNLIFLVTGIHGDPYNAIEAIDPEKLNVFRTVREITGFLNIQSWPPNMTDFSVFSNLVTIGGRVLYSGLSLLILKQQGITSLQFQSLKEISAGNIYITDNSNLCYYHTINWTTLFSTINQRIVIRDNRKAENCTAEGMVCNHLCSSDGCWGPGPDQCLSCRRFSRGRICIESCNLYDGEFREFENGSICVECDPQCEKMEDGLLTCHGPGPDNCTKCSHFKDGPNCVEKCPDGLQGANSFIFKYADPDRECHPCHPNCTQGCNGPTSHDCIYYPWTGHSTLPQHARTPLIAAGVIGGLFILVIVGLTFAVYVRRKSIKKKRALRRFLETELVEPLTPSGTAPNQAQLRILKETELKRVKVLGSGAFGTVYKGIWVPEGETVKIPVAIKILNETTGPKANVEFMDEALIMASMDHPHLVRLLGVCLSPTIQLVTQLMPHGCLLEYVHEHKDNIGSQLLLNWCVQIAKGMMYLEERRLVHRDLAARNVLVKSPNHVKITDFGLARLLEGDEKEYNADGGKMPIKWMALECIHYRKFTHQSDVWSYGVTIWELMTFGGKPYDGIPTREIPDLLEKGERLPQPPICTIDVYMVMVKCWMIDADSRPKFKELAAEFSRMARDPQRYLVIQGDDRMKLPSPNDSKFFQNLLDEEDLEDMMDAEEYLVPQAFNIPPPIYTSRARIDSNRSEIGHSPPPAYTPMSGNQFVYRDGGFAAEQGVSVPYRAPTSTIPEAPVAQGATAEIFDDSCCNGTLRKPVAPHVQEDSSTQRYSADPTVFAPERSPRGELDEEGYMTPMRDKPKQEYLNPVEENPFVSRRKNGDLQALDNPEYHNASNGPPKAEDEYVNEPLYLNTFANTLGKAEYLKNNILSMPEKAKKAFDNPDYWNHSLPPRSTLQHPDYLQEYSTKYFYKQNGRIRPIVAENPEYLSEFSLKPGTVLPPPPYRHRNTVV

Take `CS(=O)(=O)CCNCc1ccoc1-c1ccc2ncnc(Nc3ccc(OCc4ccccc4)cc3)c2c1`: the inhibition in [1] was 7.96%; in [2] it was 3.15%; in experiment [3], 2.98%; in experiment [4], 0.88%; in experiment [5], 1.51%; in [6] it was 3.25%. The inhibition in experiment [7] is 50.9%; in experiment [8], 32.3%; in experiment [9], 79.9%; in experiment [10] it was -0.1%.

For `c1cnn2ncc(-c3ccnc(NCCCN4CCOCC4)n3)c2c1`, the inhibition in experiment [1] came to 9.04%; in experiment [2], 6.96%; in [3], 3.37%; in [4], 1.21%; in experiment [5], 1.07%; in experiment [6], 1.75%. The inhibition in [7] was -0.02%; in experiment [8], 8.02%; in experiment [9], 8.49%; in experiment [10], 0.82%.

In the case of `NS(=O)(=O)c1ccc(N/N=C2\C(=O)Nc3ccc(C(=O)NCc4ccncc4)cc32)cc1`, the inhibition in experiment [1] came out at 11.1%; in experiment [2], 3.93%; in experiment [3], 2.6%; in [4], 1.83%; in [5] it was 4.17%; in experiment [6], 2.22%. The inhibition in experiment [7] was 6.09%; in experiment [8], 6.54%; in [9], 7.07%; in experiment [10], 2.36%.

For the molecule `O=C(Nc1n[nH]c2nnc(-c3cccnc3)cc12)C1CC1`, the inhibition in experiment [1] is 3.72%; in experiment [2], 0.63%; in experiment [3], 2.01%; in experiment [4], 2.37%; in experiment [5], 0.6%; in experiment [6], -2.7%. In addition, the inhibition is -0.28% in [7], -0.62% in experiment [8], 1.8% in [9] and -1.4% in experiment [10].

With `NS(=O)(=O)c1ccc(N/N=C2\C(=O)Nc3cccc(CCc4ccncc4)c32)cc1`, the inhibition was 5.15% in experiment [1]; 2.41% in experiment [2]; 2.85% in [3]; 1.21% in experiment [4]; 0.87% in experiment [5]; -0.81% in experiment [6]. Also, the inhibition turned out to be 3.74% in experiment [7], 4.66% in experiment [8], 8.01% in experiment [9] and 4.04% in experiment [10].

Regarding `CS(=O)(=O)CCNCc1ccc(-c2ccc3ncnc(Nc4ccc(OCc5cccc(C(F)(F)F)c5)cc4)c3c2)o1`, the inhibition in [1] amounted to 6.28%; in [2], 3.02%; in experiment [3] it was 3.57%; in experiment [4] it was 0.6%; in experiment [5], 2.19%; in experiment [6], 4.88%. In addition, the inhibition in experiment [7] was 3.5%; in [8], 7.3%; in [9], 28.5%; in [10] it was -1.96%.

`CN1CCC(n2cnc(-c3ccc(F)cc3)c2-c2ccnc(NCCO)n2)CC1`: the inhibition was 10.7% in experiment [1]; 4.67% in experiment [2]; 2% in experiment [3]; 1.85% in experiment [4]; 8.07% in [5]; 0.93% in experiment [6]. Further, the inhibition came out at 6.66% in experiment [7], 9.26% in experiment [8], 12.3% in experiment [9] and 7.03% in experiment [10].

For `O=C(O[C@H]1CN[C@H](C#Cc2cc3ncnc(Nc4ccc5c(cnn5Cc5ccccc5)c4)c3s2)C1)N1CCOCC1`, the inhibition in experiment [1] was 1.97%; in [2], -0.25%; in [3] it was 2.72%; in experiment [4], -1.51%; in experiment [5], 0.96%; in experiment [6] it was 6.21%. Also, the inhibition in experiment [7] is 48.3%; in experiment [8], 107%; in experiment [9], 104%; in experiment [10], -0.71%.

For `COc1ccc(Nc2ncc(-c3ccccc3)o2)cc1OC`, the inhibition in experiment [1] was -1.55%; in experiment [2] it was 2.4%; in experiment [3], -5.15%; in experiment [4], 2.84%; in [5] it was 6.24%; in experiment [6] it was 0.01%. Besides, the inhibition in experiment [7] is -2.56%; in experiment [8], 6.4%; in [9], 8.57%; in experiment [10], 0.47%.

For `N#Cc1cccc(Nc2ncc(-c3ccccc3)o2)c1`, the inhibition was 0.63% in [1]; 3.66% in [2]; 1.53% in experiment [3]; 0.33% in experiment [4]; 0.44% in experiment [5]; 2.68% in [6]. In addition, the inhibition in experiment [7] came out at 4.17%; in [8], 6.42%; in experiment [9], 9.11%; in experiment [10], 1.76%.
